This is an account of results in PubChem BioAssay (NCATS).

Assay [1] addresses Alpha-galactosidase (Coffea arabica) (UniProt Q42656). Kind of assay: Counterscreen for Glucocerebrosidase Inhibitors: qHTS Assay for Coffee Bean alpha-Galactosidase at pH 4.5 (AID 957). Also: series mostly up to about 77 µM. An outline of the steps: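 Fluorogenic read-out: 4-methylumbelliferone at Ex 365/Em 440 nm after NaOH/glycine stop (pH 10). Enzyme 2 nM, 4-MU-alpha-galactoside 80 uM, citrate buffer pH 4.5, 20 min RT; normalized to no-enzyme and enzyme controls.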

The target is the same in assay [2]. Nature of the assay: Counterscreen for Glucocerebrosidase Inhibitors: qHTS Assay for Coffee Bean alpha-Galactosidase at pH 5.9 (AID 998). Put shortly: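 Fluorogenic 4-MU substrate hydrolysis, 80 uM substrate and 2 nM coffee bean alpha-galactosidase, pH 5.9 citrate buffer, 20 min at room temperature, then NaOH/glycine stop. Titration 0.7 nM–77 uM, normalized to no-enzyme and enzyme controls, AC50 via Hill equation.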
For orientation: The purpose of a counterscreen is to sort out artefacts and off-target activity.

SMILES strings stand for the structures. Unmarked numbers belong to inactive results. Active and inactive are the calls of the source. Calls follow the shape of the dose curve; as a rule, active = well fitted curve in the direction sought with a large enough effect; inconclusive = small, poorly fitted or top-dose-only effect, or another doubt; inactive = no such curve, though single readings can be large; an effect the other way counts as inactive or inconclusive.

Chain of Alpha-galactosidase (Coffea arabica) (Q42656 whole entry, looked up): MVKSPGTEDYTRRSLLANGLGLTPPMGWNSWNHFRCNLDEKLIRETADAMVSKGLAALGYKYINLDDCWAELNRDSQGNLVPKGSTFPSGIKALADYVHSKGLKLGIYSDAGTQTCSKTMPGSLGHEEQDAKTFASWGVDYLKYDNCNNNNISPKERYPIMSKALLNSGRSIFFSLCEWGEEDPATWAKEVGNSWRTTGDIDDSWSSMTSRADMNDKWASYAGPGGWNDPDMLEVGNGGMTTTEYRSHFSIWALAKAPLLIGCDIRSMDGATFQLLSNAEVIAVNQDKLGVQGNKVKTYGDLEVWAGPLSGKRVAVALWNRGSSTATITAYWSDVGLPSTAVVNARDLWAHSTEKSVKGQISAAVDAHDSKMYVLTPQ

`CCCCC[C@H](O)c1cccc(OCc2ccc3ccccc3n2)c1`: the call in assay [1] and in assay [2] was inactive. Turning to `NC[C@](O)(CS(=O)(=O)O)c1ccc(Cl)cc1`, the call in assay [1] and in assay [2] was inactive.

Turning to `O=S(=O)(NCCNC/C=C\c1ccc(Br)cc1)c1cccc2cnccc12`, the result in assay [1] and in assay [2] was inactive. Turning to `N[C@@H]1CCN(O)C1=O`, the molecule was classed as inactive in assay [1] and in assay [2]. For the molecule `O=c1cc(O)cc(/C=C\c2ccc(O)c(O)c2)o1`, the result in assay [1] and in assay [2] was inactive. With `Cc1ccc(OC[C@H](O)[C@H](C)NC(C)C)c2c1CCC2`, the result in assay [1] and in assay [2] was inactive. Turning to `OC[C@@H]1O[C@@H](n2cnc3c(NC4CCCC4)ncnc32)[C@@H](O)[C@H]1O`, in assay [1], the call was inactive. Consider `Nc1ccn([C@@H]2O[C@@H](CO)[C@@H](O)[C@H]2O)c(=O)n1`, for which the molecule was called inactive in assay [1] and in assay [2].

In the case of `C[C@@H](COc1ccc(/C=C\c2ccccc2)cc1)[N+](C)(C)C`, the molecule was classed as inactive in assay [1] and in assay [2].

Regarding `N[C@H](CCC(=O)NCS(=O)(=O)O)C(=O)O`, the outcome in assay [1] was inactive. In the case of `COc1ccc(CCN(C)CCC[C@@](C#N)(c2ccc(OC)c(OC)c2)C(C)C)cc1OC`, the molecule was called inactive in assay [1] and in assay [2].

Turning to `N[C@@H](CO)C(=O)O`, the outcome in assay [1] and in assay [2] was inactive. `COCCc1ccc(OC[C@H](O)CNC(C)C)cc1`: the molecule was called inactive in assay [1] and in assay [2].

For the molecule `O=C(O)[C@H]1C[C@H](C(=O)O)N1`, the call in assay [1] and in assay [2] was inactive. For the molecule `Oc1ccc(/C=C\c2cc(O)cc(O)c2)cc1`, the call in assay [1] and in assay [2] was inactive. Regarding `C=C[C@H](N)CCC(=O)O`, the result in assay [1] and in assay [2] was inactive. Take `CN(C)[C@@H]1C(=O)C(C(N)=O)=C(O)[C@]2(O)C(=O)C3=C(O)c4c(O)ccc(Cl)c4[C@H](O)[C@H]3C[C@@H]12`: the molecule was called inactive in assay [1] and in assay [2].

Consider `C[C@@H](C(=O)O)c1cccc(C(=O)c2ccccc2)c1`, for which the outcome in assay [1] and in assay [2] was inactive.

In the case of `COc1cc2nc(N3CCN(C(=O)[C@H]4CCCO4)CC3)nc(N)c2cc1OC`, the molecule was called inactive in assay [1] and in assay [2]. On to `C[C@@H]1O[C@@H](n2cc(F)c(=O)[nH]c2=O)[C@H](O)[C@@H]1O`, for which the molecule was called inactive in assay [1] and in assay [2]. As for `COc1ccc(CCN(C)CCC[C@@](C#N)(c2cc(OC)c(OC)c(OC)c2)C(C)C)cc1OC`, the molecule was classed as inactive in assay [1] and in assay [2]. As to `Cc1cccc(C)c1OC[C@H](C)N`, the result in assay [1] and in assay [2] was inactive. For the molecule `C[C@@H]1CNCCN1S(=O)(=O)c1cccc2cnccc12`, the outcome in assay [1] and in assay [2] was inactive.

For `[N-]=[N+]=Nc1ccc(C(=O)CSC[C@@H](NC(=O)CC[C@@H](N)C(=O)O)C(=O)NCC(=O)O)cc1`, the outcome in assay [1] and in assay [2] was inactive. Take `CC#CCOC(=O)c1c(C)nc2sc3c(c2c1N)CC[C@@H](O)C3`: the molecule was called inactive in assay [1]. As to `C[C@@]12C(=O)OC(=O)[C@@]1(C)[C@H]1CC[C@@H]2O1`, the molecule was called inactive in assay [1] and in assay [2]. On to `C[C@@H](C(=O)O)c1ccc(C[C@@H]2CCCC2=O)cc1`, for which the outcome in assay [1] and in assay [2] was inactive.

Regarding `CC(=O)/C(C)=N\O`, the outcome in assay [1] and in assay [2] was inactive. With `N[C@H](CCCP(=O)(O)O)C(=O)O`, the molecule was classed as inactive in assay [1] and in assay [2]. Consider `O=C(O)CCC(=O)N1CCC[C@H]1C(=O)O`, for which the result in assay [1] and in assay [2] was inactive. `CC1(C)CCC(NC(=O)[C@H](N)CCC(=O)O)CC1`: the molecule was called inactive in assay [1] and in assay [2].

`O[C@@](CCN1CCCCC1)(c1ccccc1)C1CCCCC1`: the molecule was classed as inactive in assay [1] and in assay [2]. For `C[C@H](NCCc1ccc(O)cc1)[C@@H](O)c1ccc(O)cc1`, the outcome in assay [1] and in assay [2] was inactive. As for `N[C@H](Cc1cccc(-c2ccccc2CP(=O)(O)O)c1)C(=O)O`, the outcome in assay [1] and in assay [2] was inactive. In the case of `c1ccc2c(c1)CCC[C@H]2C1=NCCN1`, the outcome in assay [1] and in assay [2] was inactive.

Regarding `CCCCC#Cc1nc(N)c2ncn([C@@H]3O[C@@H](C(=O)NCC)[C@H](O)[C@@H]3O)c2n1`, the outcome in assay [1] and in assay [2] was inactive.
